PubChem BioAssay AID903 (National Center for Advancing Translational Sciences (NCATS), 2007)
Out of some 55,000 compounds screened, about 340 (0.62%) were called active. Not shown: some 3% with an inconclusive outcome. Shown is part of a subset that was picked to be rich in actives. Unmarked numbers belong to inactive results. Calls come from the whole dose curve; as a rule, active = well fitted cell-killing curve with a large enough effect; inconclusive = small, poorly fitted or top-dose-only effect; inactive = no such curve, though single readings can be large or run the other way.

test: qHTS Screen for Compounds that Selectively Target Cancer Cells with p53 Mutations: Cytotoxicity of p53 Null Cells at the Permissive Temperature; conditions: H1299-neo p53 null cells, ATP luminescence, 24 h, 32C; series mostly up to 46.1 µM; activity change, negative = cytotoxicity: at the top concentration; note: nearly all actives have a fitted effect of over 55% in size;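 for activity change, negative = cytotoxicity: 0% = DMSO only and -100% = full killing by 100 µM tamoxifen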
How it was run: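 Cells lacking p53 (H1299-neo) are plated at 600 per well and allowed to settle overnight at 37C. Test compounds (up to 46 uM) are added and held 24 hours at 32C, then ATP is quantified by luminescence.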
Potency is the fitted concentration of half-maximal effect.

| SMILES | activity change, negative = cytotoxicity | Potency |
| --- | --- | --- |
| CCOc1ccc(CCNC(=O)c2cc3c(=O)n(C)c4ccccc4c3n2C)cc1 | -5.8% | – |
| Cc1ccc2[nH]c3c(=O)n(CC(=O)NC(C)C)ncc3c2c1 | -1.55% | – |
| Cc1ccc(C)c(N2CCN(C(=O)C3CCC(CNS(=O)(=O)c4cccs4)CC3)CC2)c1 (configuration not stated) | 41.1% | – |
| COc1ccc(CCNC(=O)c2cc(=O)c3c(C)cc(C)cc3o2)cc1OC | -0.239% | – |
| CN(CC(=O)Nc1cccc(C(F)(F)F)c1)S(=O)(=O)c1cccs1 | -3.2% | – |
| CCOc1ccc(NC(=O)CCc2c(C)nn(-c3ccc(N4CCCC4)nn3)c2C)cc1 | -3.11% | – |
| O=C(CC1N=C2c3ccccc3N=C(SCc3ccc(F)cc3)N2C1=O)NCc1cccs1 (configuration not stated) | 8.54% | – |
| CCOc1cc(CNCc2ccccn2)ccc1OCC(=O)NC(C)(C)C | -6.1% | – |
| O=c1c(Cl)c(NCc2ccc(F)cc2Cl)cnn1C12CC3CC(CC(C3)C1)C2 | -3.19% | – |
| COc1ccc(S(=O)(=O)n2nc(C)c(S(=O)(=O)N3CCCCCC3)c2C)cc1 | -2.68% | – |
| Cc1ccccc1NC(=O)CN1C(=O)C(C)(C)c2ccccc21 | -2.97% | – |
| CCCN(CCC)c1c([N+](=O)[O-])c(=O)oc2ccccc12 | 3.8% | – |
| CC1CCc2noc(NC(=O)c3ccc([N+](=O)[O-])cc3)c2C1 (configuration not stated) | -0.123% | – |
| COc1ccc2oc(=O)c(-c3cn4c(n3)sc3cc(OC)ccc34)cc2c1 | -2.92% | – |
| Cc1cccc(OCc2ccc(C(=O)Nc3ccc(F)cc3)cc2)c1 | -16.1% | – |
| Cc1ccc2nc(/C(C#N)=C/c3ccccc3F)[nH]c2c1 | -5.46% | – |
| CN(C)c1ccc(NC(=O)CSc2nc(-c3ccco3)cc(C(F)(F)F)n2)cc1 | 10.9% | – |
| COc1ccc(N2CCN(S(=O)(=O)CCNC(=O)C(c3ccccc3)c3ccccc3)CC2)cc1 | -14.2% | – |
| Cc1cc(C)c2oc(-c3cccc(NC(=O)c4cccc(F)c4)c3C)nc2c1 | -11.5% | – |
| CC(C)(C)c1ccc(C(=O)NCC(c2ccco2)S(=O)(=O)c2ccc(F)cc2)cc1 (configuration not stated) | 20% | – |
| CC(C)c1ccc(NC(=O)c2ccc3c(O)c(S(=O)(=O)c4ccccc4)c(=O)[nH]c3c2)cc1 | – | 12.6 µM (active) |
| CN(C)CCCO/N=C(\c1ccccc1)c1ccncc1 | 3.09% | – |
| COc1ccc(CCNC(=O)CN2C(=O)COc3ccc(S(=O)(=O)N4CCCC4)cc32)cc1OC | 3.84% | – |
| CCCCCn1c(CCNC(=O)c2ccc(F)cc2)nc2ccccc21 | 10.3% | – |
| CCOC(=O)c1c(/N=C/c2cc(C)ccc2O)sc2c1CCC2 | 6.17% | – |
| CCC(=O)Nc1ccc(C)cc1-c1nc2ccccc2n(Cc2ccccc2)c1=O | -3.5% | – |

| SMILES | activity change, negative = cytotoxicity | Potency |
| --- | --- | --- |
| CCc1cc2c(-c3ccccc3)cc(=O)oc2c2c1OCN(Cc1ccc(C)cc1)C2 | -8.96% | – |
| CCCC(=O)Nc1cccc(NC(=S)NC(=O)C(C)Oc2ccc(Cl)cc2Cl)c1 (configuration not stated) | -5.63% | – |
| Cc1c(NC(=O)Cc2ccccc2)cccc1-c1nc2cccnc2s1 | 2.04% | – |
| Cc1cccc(C)c1-n1ncc(C(=O)NCCCN2CCCCC2)c1C1CCN(C(=O)OC(C)(C)C)CC1 | 7.41% | – |
| COc1ccc(-c2cc3ccc(OCc4nn[nH]n4)cc3oc2=O)cc1 | – | 12.6 µM (active) |
| O=C(NC1CCCCC1)c1ccc(Cn2c(SCc3ccccc3)nc3cccnc32)cc1 | -13.1% | – |
| CC(C)C(=O)Nc1cccc(NC(=O)c2ccc([N+](=O)[O-])cc2Cl)c1 | -9.2% | – |
| CCCC(=O)Nc1ccc2oc(-c3ccc(O)c(Br)c3)nc2c1 | -17.9% | – |
| Cc1c(C(=O)NCc2ccccc2Br)oc2ccc3c(c12)C(=O)CC(C)(C)O3 | – | 10 µM (active) |
| COC(=O)c1c(NC(=O)c2ccc(Cl)c(Cl)c2)sc2c1CCCC2 | 3.23% | – |
| COc1ccccc1N1CCN(c2ccc(=O)n(CC(=O)NCc3ccc(OC(C)C)cc3)n2)CC1 | -1.62% | – |
| Cc1cccc(N2CCN(C3=C(c4ccccc4)C(=O)c4ccccc43)CC2)c1C | 4.86% | – |
| COc1ccc(CCN2C(=O)C3CC=C(C)CC3C2=O)cc1OC (configuration not stated) | -0.134% | – |
| CCCCOc1ccc(Cn2c(=O)oc3ccc(C)cc32)cc1OC | -0.124% | – |
| Cc1cc2c(cc3c(SCc4nc(-c5ccccc5)oc4C)nnc(C)n32)o1 | 0.258% | – |
| COc1ccc(-n2ccnc(NCCc3ccc(Cl)cc3)c2=O)cc1OC | 0.865% | – |
| Cn1c(=NC(=O)c2ccc3c(c2)OCCO3)sc2cc(S(C)(=O)=O)ccc21 | 0.0269% | – |
| COc1ccc(OC)c(NC(=O)Cn2c(=O)n(Cc3ccccc3)c(=O)c3ccccc32)c1 | 5.5% | – |
| COC(=O)c1cc2occc2n1Cc1nc(-c2ccc(C)cc2)oc1C | -11.9% | – |
| COc1cc(C(=O)N2CCN(C(=O)COc3cccc(C)c3)CC2)cc(OC)c1OC | -0.0506% | – |
| COc1ccc2cc(-c3nc(Cl)c4c5c(sc4n3)CC(C)CC5)c(=O)oc2c1 (configuration not stated) | -0.526% | – |
| Cc1c(NC(=O)C(C)(C)C)cccc1-c1nc2ccccc2s1 | – | 10 µM (active) |
| Cc1cccc2c(=O)cc(CSc3ccccc3NC(=O)C(C)C)[nH]c12 | -4.09% | – |
| CCOc1ccccc1NC(=O)C1CCCN(S(=O)(=O)c2cn(C)cn2)C1 (configuration not stated) | -7.67% | – |
| O=C(NC1CCCC1)C(c1ccccn1)N(C(=O)c1csnn1)C1CCCC1 (configuration not stated) | 1.76% | – |
| COc1ccc(CCNC(=O)c2c3c(nc4ccccc24)C(=O)N(C2CCCCC2)C3)cc1OC | -8.55% | – |
